Reference: the supplement of paper PMC3414501
Where a name gives a salt, the structure may show the parent alone.

Experiments:
[1] = system: S. cerevisiae SK1 pCDA2-eGFP (USY613), sporulating; experiment: CDA2-GFP sporulation assay sensitivity score (z-score vs DMSO controls); higher = stronger inhibition of sporulation, active = hit call of the paper;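 also: active if sensitivity score above 5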
[2] = system: S. cerevisiae AD1-9 (efflux-pump deficient), vegetative growth in YPD; experiment: growth sensitivity score (doubling time z-score vs DMSO controls); higher = slower growth, strongly negative scores also mark growth inhibition (complete suppression), active = hit call of the paper
Procedure, shortened: (§1)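 Optical density of Saccharomyces cerevisiae cultures in microtiter plates was followed every 15 min for 24 hours after seeding at an OD600 of 0.065. Eight solvent-only wells were run per experiment. Growth sensitivity scores were found by subtracting the solvent-only mean from the compound mean and dividing by the solvent-only standard deviation.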

[3] = system: S. cerevisiae BY4741 (wild-type), vegetative growth in YPD; experiment: as above
Procedure, shortened: as §1

| Structure (SMILES) | CDA2-GFP sporulation assay sensitivity score [1] | growth sensitivity score [2] | growth sensitivity score [3] |
| --- | --- | --- | --- |
| CC(C)(C#N)c1cc(Cn2cncn2)cc(C(C)(C)C#N)c1 [Anastrozole] (stock concentration (mM, diluted 1:100): 10) | 3.64 (inactive) | -1.94 (inactive) | -0.82 (inactive) |
| COc1cc(-c2ccc(=O)[nH]n2)ccc1OC(F)F [Zardaverine] (stock concentration (mM, diluted 1:100): 11.7) | 1.43 (inactive) | 2.67 (active) | 1.71 (inactive) |
| Nc1c2c(nc3ccccc13)CCCC2 [Tacrine hydrochloride] (stock concentration (mM, diluted 1:100): 9) | 10.2 (active) | -5.79 | 2.93 (active) |
| CC(C)c1ccc2oc3nc(N)c(C(=O)O)cc3c(=O)c2c1 [Amlexanox] (stock concentration (mM, diluted 1:100): 10) | -0.73 (inactive) | 0.42 (inactive) | 1.8 (inactive) |
| C[C@@H]1C[C@H]2[C@@H]3C[C@H](F)C4=CC(=O)C(Cl)=C[C@]4(C)[C@@]3(F)[C@@H](O)C[C@]2(C)[C@@]1(O)C(=O)CO [Halometasone monohydrate] (stock concentration (mM, diluted 1:100): 10) | 0.27 (inactive) | 2.32 (active) | -0.26 (inactive) |
| CC12CC3CC(C)(C1)CC(N)(C3)C2 [Memantine hydrochloride] (stock concentration (mM, diluted 1:100): 8.3) | 2.32 (inactive) | -0.36 (inactive) | -0.66 (inactive) |
| CC(=O)NC[C@H]1CN(c2ccc(N3CCOCC3)c(F)c2)C(=O)O1 [Linezolide] (stock concentration (mM, diluted 1:100): 10) | 0.79 (inactive) | 2.05 (active) | -1.67 (inactive) |
